Experimental data: PubChem BioAssay (NCATS)
Values joined by “and” are separate entries in the source; they are usually repeats but may differ in a detail not shown here. Equal values may be shown once. Records with an inconclusive call do not appear. A number with no mark means an inactive call. Active and inactive are the calls of the source. Calls follow the shape of the full dose curve; tested in HEK293 reporter line.

Test: qHTS for Inhibitors of the Functional Ribonucleoprotein Complex (vRNP) of Lassa (LASV) Arenavirus: LASV Primary Screen - GLuc reporter signal (AID 1347082); also: nearly all actives have a fitted effect of over 60% in size
Settings: LASV minigenome vRNP, Gaussia luciferase reporter; series mostly up to 57.5 µM; activity change, negative = inhibition: at the top concentration
% is scaled to controls: 0 for no effect and ±100 for the full control effect.

SMILES	activity change, negative = inhibition	Potency
COc1cc(NCc2ccc3nc(N)nc(N)c3c2C)cc(OC)c1OC	-48%	
CC(C)CC(N(C)C)C1(c2ccc(Cl)cc2)CCC1 (stereo unspecified)		inactive
CCC(=O)C(CC(C)N(C)C)(c1ccccc1)c1ccccc1 (stereo unspecified)	-20% [at 115 µM]	
Nc1nc2c(ncn2COC(CO)CO)c(=O)[nH]1	0.509%	
Cc1ccc(-n2nc(C(C)(C)C)cc2NC(=O)Nc2ccc(OCCN3CCOCC3)c3ccccc23)cc1	-20.6%	
COC(=O)C1=C(C)NC(C)=C(C(=O)OCC(C)C)C1c1ccccc1[N+](=O)[O-] (stereo unspecified)	-29%	
CC(=O)N(O)CCCCCNC(=O)CCC(=O)N(O)CCCCCNC(=O)CCC(=O)N(O)CCCCCN	-29.9%	
NC1[C@H]2CN(c3nc4c(cc3F)c(=O)c(C(=O)O)cn4-c3ccc(F)cc3F)C[C@@H]12 (stereo partly specified)	-30.5%	
Nc1nc(N)c2nc(-c3ccccc3)c(N)nc2n1		inactive
Nc1ccn([C@@H]2O[C@H](CO)[C@@H](O)C2(F)F)c(=O)n1	-16.8%	
Cn1cc(C2=C(c3cn(C4CCN(Cc5ccccn5)CC4)c4ccccc34)C(=O)NC2=O)c2ccccc21		inactive
O=C(c1ccccc1)c1ccc2n1CCC2C(=O)O (stereo unspecified)		inactive
CC1(CN2CCC(n3c(=O)[nH]c4ccccc43)CC2)OCc2ccccc2-n2cccc21 (stereo unspecified)	-33.8%	
CO[C@@]12[C@H](COC(N)=O)C3=C(C(=O)C(C)=C(N)C3=O)N1C[C@@H]1N[C@@H]12	-29.4%	
CCCC(CCC)C(=O)O		inactive
CNS(=O)(=O)CCc1ccc2[nH]cc(C3CCN(C)CC3)c2c1	6.77%	

Test: qHTS for Inhibitors of the Functional Ribonucleoprotein Complex (vRNP) of Lassa (LASV) Arenavirus: Viability assay - alamar blue signal for LASV Primary Screen (AID 1347083); also: nearly all actives have a fitted effect of over 80% in size; also: potency is read from the fitted curve at half-maximal effect
Settings: cell viability, alamar blue fluorescence (LASV minigenome counter-screen); series mostly up to 57.5 µM; activity change, negative = reduced viability: at the top concentration

SMILES	Potency	activity change, negative = reduced viability
CCc1c2c(nc3ccc(OC(=O)N4CCC(N5CCCCC5)CC4)cc13)-c1cc3c(c(=O)n1C2)COC(=O)[C@]3(O)CC	4.32 µM (active)	
O=C1Cc2cc(CCN3CCN(c4nsc5ccccc45)CC3)c(Cl)cc2N1	inactive	
CCC1=C[C@@H]2CN(C1)Cc1c([nH]c3ccccc13)[C@@](C(=O)OC)(c1cc3c(cc1OC)N(C)[C@H]1[C@@](O)(C(=O)OC)[C@H](OC(C)=O)[C@]4(CC)C=CCN5CC[C@]31[C@@H]54)C2		-129%
CS(=O)(=O)CCNCc1ccc(-c2ccc3ncnc(Nc4ccc(OCc5cccc(F)c5)c(Cl)c4)c3c2)o1	0.432 µM (active)	
CCOC(=O)C1(c2ccccc2)CCN(CCC(C#N)(c2ccccc2)c2ccccc2)CC1		-32.3%
CC(C)n1c(C=C[C@H](O)C[C@H](O)CC(=O)O)c(-c2ccc(F)cc2)c2ccccc21	2.43 µM (active)	
Cc1cc2c(C(C)C)c(O)c(O)c(C=O)c2c(O)c1-c1c(C)cc2c(C(C)C)c(O)c(O)c(C=O)c2c1O	30.6 µM (active)	
COc1ccc(Cc2nccc3cc(OC)c(OC)cc23)cc1OC	inactive	
COc1cc(Nc2c(C#N)cnc3cc(OCCCN4CCN(C)CC4)c(OC)cc23)c(Cl)cc1Cl	1.09 µM (active)	
Cc1sc2c(c1C)C(c1ccc(Cl)cc1)=N[C@@H](CC(=O)OC(C)(C)C)c1nnc(C)n1-2	2.43 µM (active)	
O=C1c2c(O)ccc(O)c2C(=O)c2c(NCCNCCO)ccc(NCCNCCO)c21	685 nM (active) and 891 nM (active) and 1.78 µM (active)	
N=C(N)c1ccc(OCCCCCOc2ccc(C(=N)N)cc2)cc1	38.5 µM (active)	
Nc1nc(=S)c2[nH]cnc2[nH]1	17.2 µM (active)	
C[C@@H]1[C@@H](C(=O)C[C@H]2O[C@@H]3O[C@]4(C)CC[C@@H]5[C@H](C)CC[C@@H]([C@H]2C)[C@@]35OO4)O[C@@H]2O[C@]3(C)CC[C@H]4[C@H](C)CC[C@@H]1[C@@]24OO3		-23.2%

Test: qHTS for Inhibitors of the Functional Ribonucleoprotein Complex (vRNP) of Lymphocytic Choriomeningitis Arenaviruses (LCMV): Viability assay - alamar blue signal for LCMV Primary Screen (AID 1347085); also: nearly all actives have a fitted effect of over 80% in size; also: potency is read from the fitted curve at half-maximal effect
Settings: alamar blue viability counter-screen, LCMV vRNP screen cells; series mostly up to 57.5 µM; activity change, negative = lower viability: at the top concentration

SMILES	activity change, negative = lower viability	Potency
CCc1nn(CCCN2CCN(c3cccc(Cl)c3)CC2)c(=O)n1CCOc1ccccc1	-10.3%	
O=C1Cc2cc(CCN3CCN(c4nsc5ccccc45)CC3)c(Cl)cc2N1		inactive
CC(C)CC(N(C)C)C1(c2ccc(Cl)cc2)CCC1 (stereo unspecified)		inactive
CCC1=C[C@@H]2CN(C1)Cc1c([nH]c3ccccc13)[C@@](C(=O)OC)(c1cc3c(cc1OC)N(C)[C@H]1[C@@](O)(C(=O)OC)[C@H](OC(C)=O)[C@]4(CC)C=CCN5CC[C@]31[C@@H]54)C2	-142%	
CCC(=O)C(CC(C)N(C)C)(c1ccccc1)c1ccccc1 (stereo unspecified)	-13% [at 115 µM]	
CS(=O)(=O)CCNCc1ccc(-c2ccc3ncnc(Nc4ccc(OCc5cccc(F)c5)c(Cl)c4)c3c2)o1		0.137 µM (active)
CC(C)n1c(C=C[C@H](O)C[C@H](O)CC(=O)O)c(-c2ccc(F)cc2)c2ccccc21		7.69 µM (active)
Cc1cc2c(C(C)C)c(O)c(O)c(C=O)c2c(O)c1-c1c(C)cc2c(C(C)C)c(O)c(O)c(C=O)c2c1O	-147%	
COC(=O)C1=C(C)NC(C)=C(C(=O)OCC(C)C)C1c1ccccc1[N+](=O)[O-] (stereo unspecified)	-16.3%	
COc1ccc(Cc2nccc3cc(OC)c(OC)cc23)cc1OC		inactive
CC(=O)N(O)CCCCCNC(=O)CCC(=O)N(O)CCCCCNC(=O)CCC(=O)N(O)CCCCCN		inactive
Cc1nc(Nc2ncc(C(=O)Nc3c(C)cccc3Cl)s2)cc(N2CCN(CCO)CC2)n1	-60.3%	
O=C(c1ccccc1)c1ccc2n1CCC2C(=O)O (stereo unspecified)		inactive
CC1(CN2CCC(n3c(=O)[nH]c4ccccc43)CC2)OCc2ccccc2-n2cccc21 (stereo unspecified)	-1.05%	
Cc1sc2c(c1C)C(c1ccc(Cl)cc1)=N[C@@H](CC(=O)OC(C)(C)C)c1nnc(C)n1-2		1.09 µM (active)
C[C@@H]1[C@@H](CC(C[C@H]2O[C@@H]3O[C@]4(C)CC[C@@H]5[C@H](C)CC[C@@H]([C@H]2C)[C@@]35OO4)C[S+](=O)([O-])c2ccc(COC(=O)N(C)C)cc2)O[C@@H]2O[C@]3(C)CC[C@H]4[C@H](C)CC[C@@H]1[C@@]24OO3 (stereo partly specified)	-1.91%	
CCN(CC)CCN1C(=O)CN=C(c2ccccc2F)c2cc(Cl)ccc21	-12.3%	
O=C1c2c(O)ccc(O)c2C(=O)c2c(NCCNCCO)ccc(NCCNCCO)c21		1.37 µM (active) and 1.26 µM (active)
Cc1ccc(S(=O)(=O)NC(=O)NN2CC3CCCC3C2)cc1 (stereo unspecified)	-3.31%	
CN(C)CCN(C)CCc1ccc(Cl)c(Cl)c1		21.7 µM (active)
C[C@@H]1[C@@H](C(=O)C[C@H]2O[C@@H]3O[C@]4(C)CC[C@@H]5[C@H](C)CC[C@@H]([C@H]2C)[C@@]35OO4)O[C@@H]2O[C@]3(C)CC[C@H]4[C@H](C)CC[C@@H]1[C@@]24OO3		21.7 µM (active)
